A number with no mark means an inactive call. The rule behind the calls is not given here.
molecular target: Pantothenate synthetase (Mycobacterium tuberculosis (strain ATCC 25618 / H37Rv)) (UniProt P9WIL5); test: Recombinant Mtb pantothenate synthetase (PanC) inhibitors, coupled enzyme, confirmatory (AID 375); details: coupled enzyme assay; at 10 µM, stronger effect = higher value;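 note: 0% = full reaction with vehicle and 100% = no enzyme background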
Sequence (P9WIL5 whole entry, looked up): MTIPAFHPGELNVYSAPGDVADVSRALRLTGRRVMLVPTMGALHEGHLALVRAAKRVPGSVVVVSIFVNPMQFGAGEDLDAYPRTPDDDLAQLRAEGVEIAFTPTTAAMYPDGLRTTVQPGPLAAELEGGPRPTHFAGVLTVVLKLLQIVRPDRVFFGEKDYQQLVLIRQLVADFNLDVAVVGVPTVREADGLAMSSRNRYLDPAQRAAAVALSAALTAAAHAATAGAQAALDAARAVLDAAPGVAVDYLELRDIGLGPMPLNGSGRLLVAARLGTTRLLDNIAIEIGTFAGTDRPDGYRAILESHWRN

Row | SMILES | inhibition
1 | CCOC(=O)Cc1nnc(NC(=O)CSc2nnc3c4ccccc4n(C(C)C)c3n2)s1 | 1%
2 | Cc1c(C#N)c2ncnc(-c3ccccc3)c2n1-c1ccccc1 | 0%
3 | COc1ccc(CCNc2nc(N3CCOCC3)nc(N3CCOCC3)n2)cc1OC | 0%
4 | COc1ccc(OC)c(C2/C(=C(\O)c3ccc4c(c3)OCCO4)C(=O)C(=O)N2CCCN(C)C)c1 (stereo unspecified) | 0%
5 | COC(=O)c1ccccc1NC(=O)COc1ccc(S(=O)(=O)N2CCCC2)cc1C | 0%
6 | O=C(c1ccc(=O)[nH]c1)N(Cc1ccco1)C1(C(=O)NC2CCCC2)CCCCC1 | 0%
7 | O=C(CCCn1ncn2c(cc3occc32)c1=O)N1CCc2ccccc2C1 | 6%
8 | CCOC(=O)c1cc2c(=O)n3ccccc3nc2n(CC2CCCO2)c1=NC(C)=O (stereo unspecified) | 4%
9 | CC(C)(C)c1ccc(-c2nnc(SCCC#N)n2C2CCCC2)cc1 | 0%
10 | CCn1cc(C(=O)NCC2CCCO2)c(=O)c2cc(S(=O)(=O)N(C)C)ccc21 (stereo unspecified) | 0%
11 | O=C(Nc1ccccc1C(=O)NCC1CCCO1)c1ccco1 (stereo unspecified) | 1%
12 | CCN(CC)S(=O)(=O)c1ccc(F)c(C(=O)NCCC(C)C)c1 | 2%
13 | CCOc1ccc(C2CC(c3cccc(C)c3)n3ncnc3N2)cc1 (stereo unspecified) | 0%
14 | Cc1cc(C(=O)Nc2c(C)n(C)n(-c3ccccc3)c2=O)c(C)o1 | 0%
15 | CCN(CC)c1nc(N(CC)CC)[nH]c(=O)n1 | 0%
16 | CCn1nnc(NC(=O)c2ccc(-c3ccc(Cl)cc3)o2)n1 | 2%

Reference: PubChem BioAssay
